What all share (test): DAPPL (digital affinity profiling via proximity ligation, sequencing); 10 mM Tris-HCl pH 7.5, 50 mM NaCl, 1 mM DTT, 4% glycerol, room temperature, 30 min; GST-TFs on glutathione beads, 16-mer random dsDNA library, 0.1% formaldehyde crosslink after washing; high values mean tight binding
The target of experiment [1] is T1, FEV (Homo sapiens, UniProt Q99581 1-238).
T1 sequence: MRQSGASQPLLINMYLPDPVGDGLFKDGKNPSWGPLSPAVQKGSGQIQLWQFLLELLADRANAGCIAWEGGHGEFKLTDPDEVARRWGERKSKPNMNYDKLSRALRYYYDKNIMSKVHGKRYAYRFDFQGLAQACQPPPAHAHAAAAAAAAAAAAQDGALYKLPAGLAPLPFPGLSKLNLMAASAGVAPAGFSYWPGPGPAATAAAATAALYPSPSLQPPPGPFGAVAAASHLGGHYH
As to conditions: protein: recombinant; tags: N-terminal GST; dsDNA, one strand shown. Put shortly: (§1)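 Binding signal is given per hexamer as its read frequency for a factor divided by its frequency in the tag-only sample. GST-fused human transcription factors were expressed in yeast, captured on glutathione beads, barcoded with DNA and pooled with that sample, then incubated with 200 nmole of a 16-mer random double-stranded DNA library in Tris/NaCl/DTT/glycerol buffer for 30 min at room temperature. The pools were then washed, crosslinked, proximity-ligated, amplified by PCR and sequenced on an Illumina NextSeq500.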

The target in experiment [2] is ETV5 (Homo sapiens, UniProt P41161 1-510). As to conditions: protein: recombinant; tags: N-terminal GST; dsDNA, one strand shown. Put shortly: as §1
Experiment [3] addresses HSF1 (Homo sapiens, UniProt Q00613 1-529). As to conditions: protein: recombinant; tags: N-terminal GST; chain copies: 3; dsDNA, one strand shown. Put shortly:
as §1

For experiment [4], the target named is T2, SPIC (Homo sapiens, UniProt Q8N5J4 1-248).
T2 sequence: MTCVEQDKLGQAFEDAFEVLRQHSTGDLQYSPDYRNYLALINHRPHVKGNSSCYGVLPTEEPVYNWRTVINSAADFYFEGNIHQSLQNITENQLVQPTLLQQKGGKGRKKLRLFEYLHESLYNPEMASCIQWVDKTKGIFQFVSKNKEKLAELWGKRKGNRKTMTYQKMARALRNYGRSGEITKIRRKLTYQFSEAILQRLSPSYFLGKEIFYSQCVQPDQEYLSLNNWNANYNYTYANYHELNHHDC
As to conditions: protein: recombinant; tags: N-terminal GST; dsDNA, one strand shown. Put shortly: as §1

Experiment [5] concerns the target ELF4 (Homo sapiens, UniProt Q99607 1-663). As to conditions: protein: recombinant; tags: N-terminal GST; dsDNA, one strand shown. Put shortly:
as §1

In experiment [6] the target is T3, ELK4 (Homo sapiens, UniProt P28324-2 1-405).
T3 sequence: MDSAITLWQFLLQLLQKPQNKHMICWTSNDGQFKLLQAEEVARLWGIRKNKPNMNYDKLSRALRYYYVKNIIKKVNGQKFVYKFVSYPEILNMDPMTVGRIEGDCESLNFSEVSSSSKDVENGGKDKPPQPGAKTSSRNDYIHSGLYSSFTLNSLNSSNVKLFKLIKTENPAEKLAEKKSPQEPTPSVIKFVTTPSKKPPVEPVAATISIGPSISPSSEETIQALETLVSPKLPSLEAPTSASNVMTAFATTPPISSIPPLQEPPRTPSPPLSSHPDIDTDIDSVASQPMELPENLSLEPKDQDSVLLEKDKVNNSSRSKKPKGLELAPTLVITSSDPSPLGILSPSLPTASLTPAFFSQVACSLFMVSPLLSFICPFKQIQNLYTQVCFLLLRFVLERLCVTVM
As to conditions: protein: recombinant; tags: N-terminal GST; dsDNA, one strand shown. Put shortly:
as §1

For experiment [7], the target named is T4, ETV2 (Homo sapiens, UniProt O00321 1-342).
T4 sequence: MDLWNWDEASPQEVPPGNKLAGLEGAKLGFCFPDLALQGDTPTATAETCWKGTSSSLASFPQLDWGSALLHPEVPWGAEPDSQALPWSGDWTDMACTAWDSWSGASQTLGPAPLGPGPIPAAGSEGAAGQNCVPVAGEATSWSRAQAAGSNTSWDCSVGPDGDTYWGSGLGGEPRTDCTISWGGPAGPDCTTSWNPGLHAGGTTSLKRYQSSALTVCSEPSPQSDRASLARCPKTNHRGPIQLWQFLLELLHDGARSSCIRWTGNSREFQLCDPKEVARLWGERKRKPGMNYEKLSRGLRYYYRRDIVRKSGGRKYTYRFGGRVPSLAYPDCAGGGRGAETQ
As to conditions: protein: recombinant; tags: N-terminal GST; dsDNA, one strand shown. The procedure, abridged: as §1

Experiment [8] has as its target T5, ELF3 (Homo sapiens, UniProt P78545 1-371).
T5 sequence: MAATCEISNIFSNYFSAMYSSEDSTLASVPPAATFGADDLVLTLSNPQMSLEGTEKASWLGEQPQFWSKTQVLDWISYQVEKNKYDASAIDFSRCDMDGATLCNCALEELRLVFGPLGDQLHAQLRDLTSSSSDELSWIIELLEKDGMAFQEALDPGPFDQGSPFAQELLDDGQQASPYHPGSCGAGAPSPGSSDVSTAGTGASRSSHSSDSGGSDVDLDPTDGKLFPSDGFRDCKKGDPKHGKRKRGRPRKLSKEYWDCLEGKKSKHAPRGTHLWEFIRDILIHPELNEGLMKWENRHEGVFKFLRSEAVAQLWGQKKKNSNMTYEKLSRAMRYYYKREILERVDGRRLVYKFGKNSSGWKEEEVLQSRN
As to conditions: protein: recombinant; tags: N-terminal GST; dsDNA, one strand shown. The procedure, abridged:
as §1

Experiment [9] concerns the target CRX (Homo sapiens, UniProt O43186 1-299). As to conditions: protein: recombinant; tags: N-terminal GST; dsDNA, one strand shown. The procedure, abridged:
as §1

In experiment [10] the target is ETV1 (Homo sapiens, UniProt P50549 1-477). As to conditions: protein: recombinant; tags: N-terminal GST; dsDNA, one strand shown. Put shortly: as §1
For experiment [11], the target named is T6, ERF (Homo sapiens, UniProt P50548 1-548).
T6 sequence: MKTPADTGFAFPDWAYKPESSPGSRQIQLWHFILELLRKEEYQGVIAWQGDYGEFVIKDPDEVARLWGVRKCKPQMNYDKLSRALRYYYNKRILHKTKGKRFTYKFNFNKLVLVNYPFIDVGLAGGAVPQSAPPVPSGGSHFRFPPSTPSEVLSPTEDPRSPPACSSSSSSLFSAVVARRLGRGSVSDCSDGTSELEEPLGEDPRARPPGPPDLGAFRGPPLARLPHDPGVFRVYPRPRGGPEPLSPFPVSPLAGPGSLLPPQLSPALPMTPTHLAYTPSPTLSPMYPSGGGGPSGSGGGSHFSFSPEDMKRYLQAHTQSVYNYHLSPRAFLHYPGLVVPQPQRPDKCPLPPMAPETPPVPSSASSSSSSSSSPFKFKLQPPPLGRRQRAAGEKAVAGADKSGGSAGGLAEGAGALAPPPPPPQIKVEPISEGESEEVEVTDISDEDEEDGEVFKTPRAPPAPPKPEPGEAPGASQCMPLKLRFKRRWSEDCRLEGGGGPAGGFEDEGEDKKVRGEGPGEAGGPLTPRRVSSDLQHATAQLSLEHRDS
As to conditions: protein: recombinant; tags: N-terminal GST; dsDNA, one strand shown. Put shortly: as §1

For experiment [12], the target named is T7, ETV3L (Homo sapiens, UniProt Q6ZN32 1-361).
T7 sequence: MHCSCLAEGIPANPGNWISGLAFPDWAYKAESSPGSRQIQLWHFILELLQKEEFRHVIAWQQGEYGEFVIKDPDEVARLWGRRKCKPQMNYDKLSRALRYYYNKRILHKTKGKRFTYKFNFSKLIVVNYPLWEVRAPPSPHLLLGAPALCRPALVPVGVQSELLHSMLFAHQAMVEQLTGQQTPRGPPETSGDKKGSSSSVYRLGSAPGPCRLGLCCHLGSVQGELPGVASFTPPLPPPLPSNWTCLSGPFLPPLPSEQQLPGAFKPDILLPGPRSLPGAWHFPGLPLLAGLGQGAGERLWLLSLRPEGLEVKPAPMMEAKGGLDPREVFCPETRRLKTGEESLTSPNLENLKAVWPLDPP
As to conditions: protein: recombinant; tags: N-terminal GST; dsDNA, one strand shown. Put shortly:
as §1

For experiment [13], the target named is T8, ETS2 (Homo sapiens, UniProt P15036 1-469).
T8 sequence: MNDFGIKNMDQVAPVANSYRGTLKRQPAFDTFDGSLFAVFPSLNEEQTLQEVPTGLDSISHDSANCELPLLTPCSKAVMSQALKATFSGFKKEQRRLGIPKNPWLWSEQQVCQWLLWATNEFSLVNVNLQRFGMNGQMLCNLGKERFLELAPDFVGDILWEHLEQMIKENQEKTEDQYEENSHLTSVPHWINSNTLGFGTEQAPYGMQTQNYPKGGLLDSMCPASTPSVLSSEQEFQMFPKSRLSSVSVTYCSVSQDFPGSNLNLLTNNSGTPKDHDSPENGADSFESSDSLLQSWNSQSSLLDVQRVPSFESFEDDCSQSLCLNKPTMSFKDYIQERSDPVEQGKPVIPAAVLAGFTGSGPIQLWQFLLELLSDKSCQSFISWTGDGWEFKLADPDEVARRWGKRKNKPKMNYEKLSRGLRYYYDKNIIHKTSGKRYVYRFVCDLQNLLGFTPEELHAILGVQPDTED
As to conditions: protein: recombinant; tags: N-terminal GST; dsDNA, one strand shown. Put shortly: as §1

Experiment [14] addresses T9, SPDEF (Homo sapiens, UniProt O95238 1-335).
T9 sequence: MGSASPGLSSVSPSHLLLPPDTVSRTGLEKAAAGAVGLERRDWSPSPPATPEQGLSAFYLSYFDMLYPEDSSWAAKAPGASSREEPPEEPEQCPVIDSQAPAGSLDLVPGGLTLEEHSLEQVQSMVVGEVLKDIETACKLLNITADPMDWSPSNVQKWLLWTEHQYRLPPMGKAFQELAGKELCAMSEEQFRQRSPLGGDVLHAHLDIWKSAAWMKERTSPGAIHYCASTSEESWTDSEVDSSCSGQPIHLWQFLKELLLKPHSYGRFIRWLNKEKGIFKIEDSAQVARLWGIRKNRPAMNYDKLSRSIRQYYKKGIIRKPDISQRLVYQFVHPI
As to conditions: protein: recombinant; tags: N-terminal GST; dsDNA, one strand shown. Put shortly:
as §1

Experiment [15] deals with T10, ETV7 (Homo sapiens, UniProt Q9Y603 1-341).
T10 sequence: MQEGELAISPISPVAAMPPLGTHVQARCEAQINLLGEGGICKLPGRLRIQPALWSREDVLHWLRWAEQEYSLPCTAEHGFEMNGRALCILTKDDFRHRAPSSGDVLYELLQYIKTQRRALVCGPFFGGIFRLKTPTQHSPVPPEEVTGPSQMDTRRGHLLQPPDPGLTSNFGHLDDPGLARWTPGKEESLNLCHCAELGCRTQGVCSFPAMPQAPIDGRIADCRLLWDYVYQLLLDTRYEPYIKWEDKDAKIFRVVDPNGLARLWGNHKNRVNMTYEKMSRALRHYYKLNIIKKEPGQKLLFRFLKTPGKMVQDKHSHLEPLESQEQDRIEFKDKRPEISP
As to conditions: protein: recombinant; tags: N-terminal GST; dsDNA, one strand shown. The procedure, abridged: as §1

Experiment [16] deals with T11, ELF5 (Homo sapiens, UniProt Q9UKW6-2 1-255).
T11 sequence: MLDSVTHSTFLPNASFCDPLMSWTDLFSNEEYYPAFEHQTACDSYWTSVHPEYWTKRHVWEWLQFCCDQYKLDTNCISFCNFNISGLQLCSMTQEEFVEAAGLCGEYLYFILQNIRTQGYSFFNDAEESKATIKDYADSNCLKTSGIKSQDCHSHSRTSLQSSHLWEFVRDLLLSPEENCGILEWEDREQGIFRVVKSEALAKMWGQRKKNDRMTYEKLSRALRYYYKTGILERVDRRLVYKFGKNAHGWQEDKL
As to conditions: protein: recombinant; tags: N-terminal GST; dsDNA, one strand shown. Put shortly:
as §1

The target of experiment [17] is T12, ETV3 (Homo sapiens, UniProt P41162-2 1-143).
T12 sequence: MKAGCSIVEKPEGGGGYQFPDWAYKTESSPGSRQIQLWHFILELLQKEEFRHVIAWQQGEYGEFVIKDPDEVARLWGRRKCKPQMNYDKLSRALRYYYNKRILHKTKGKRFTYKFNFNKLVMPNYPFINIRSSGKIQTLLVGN
As to conditions: protein: recombinant; tags: N-terminal GST; dsDNA, one strand shown. The procedure, abridged:
as §1

The target in experiment [18] is ETV6 (Homo sapiens, UniProt P41212 1-452). As to conditions: protein: recombinant; tags: N-terminal GST; dsDNA, one strand shown. Put shortly: as §1

Drawing on paper PMC7862700, “An all-to-all approach to the identification of sequence-specific readers for epigenetic DNA modifications on cytosine”, this text covers binding signal for one sequence.

Sequence of CRX (O43186 whole entry): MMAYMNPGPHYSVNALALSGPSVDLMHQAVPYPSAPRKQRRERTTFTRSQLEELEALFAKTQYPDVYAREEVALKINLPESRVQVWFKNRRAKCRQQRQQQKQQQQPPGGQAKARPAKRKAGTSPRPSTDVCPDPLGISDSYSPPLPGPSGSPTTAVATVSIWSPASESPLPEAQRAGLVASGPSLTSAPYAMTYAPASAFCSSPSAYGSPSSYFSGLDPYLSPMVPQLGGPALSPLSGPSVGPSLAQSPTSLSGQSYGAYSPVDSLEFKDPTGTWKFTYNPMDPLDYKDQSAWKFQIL
Sequence of HSF1 (Q00613 whole entry): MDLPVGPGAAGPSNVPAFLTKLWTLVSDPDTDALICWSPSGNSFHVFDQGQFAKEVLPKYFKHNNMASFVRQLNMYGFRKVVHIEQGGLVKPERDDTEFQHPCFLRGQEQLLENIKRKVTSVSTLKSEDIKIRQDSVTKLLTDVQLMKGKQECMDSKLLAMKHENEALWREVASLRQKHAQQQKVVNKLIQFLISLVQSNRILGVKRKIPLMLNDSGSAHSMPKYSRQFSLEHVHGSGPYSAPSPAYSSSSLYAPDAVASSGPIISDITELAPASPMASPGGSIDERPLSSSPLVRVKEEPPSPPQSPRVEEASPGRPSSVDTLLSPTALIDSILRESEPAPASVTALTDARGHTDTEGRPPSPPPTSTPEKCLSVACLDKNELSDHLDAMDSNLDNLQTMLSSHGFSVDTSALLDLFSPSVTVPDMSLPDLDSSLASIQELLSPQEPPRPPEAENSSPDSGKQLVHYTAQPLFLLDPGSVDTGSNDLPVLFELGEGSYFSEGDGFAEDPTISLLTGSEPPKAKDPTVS
Sequence of ETV6 (P41212 whole entry): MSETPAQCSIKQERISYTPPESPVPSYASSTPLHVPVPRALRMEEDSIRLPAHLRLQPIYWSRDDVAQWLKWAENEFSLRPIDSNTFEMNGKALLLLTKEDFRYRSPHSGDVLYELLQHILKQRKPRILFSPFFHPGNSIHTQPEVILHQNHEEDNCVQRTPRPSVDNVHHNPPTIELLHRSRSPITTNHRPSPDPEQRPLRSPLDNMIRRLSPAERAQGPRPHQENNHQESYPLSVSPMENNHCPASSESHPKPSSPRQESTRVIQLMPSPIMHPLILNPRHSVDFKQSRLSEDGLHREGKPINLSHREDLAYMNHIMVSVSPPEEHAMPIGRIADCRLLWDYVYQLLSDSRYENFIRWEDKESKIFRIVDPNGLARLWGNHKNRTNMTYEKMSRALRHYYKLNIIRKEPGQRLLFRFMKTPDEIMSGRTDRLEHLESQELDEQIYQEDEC
Sequence of ELF4 (Q99607 whole entry): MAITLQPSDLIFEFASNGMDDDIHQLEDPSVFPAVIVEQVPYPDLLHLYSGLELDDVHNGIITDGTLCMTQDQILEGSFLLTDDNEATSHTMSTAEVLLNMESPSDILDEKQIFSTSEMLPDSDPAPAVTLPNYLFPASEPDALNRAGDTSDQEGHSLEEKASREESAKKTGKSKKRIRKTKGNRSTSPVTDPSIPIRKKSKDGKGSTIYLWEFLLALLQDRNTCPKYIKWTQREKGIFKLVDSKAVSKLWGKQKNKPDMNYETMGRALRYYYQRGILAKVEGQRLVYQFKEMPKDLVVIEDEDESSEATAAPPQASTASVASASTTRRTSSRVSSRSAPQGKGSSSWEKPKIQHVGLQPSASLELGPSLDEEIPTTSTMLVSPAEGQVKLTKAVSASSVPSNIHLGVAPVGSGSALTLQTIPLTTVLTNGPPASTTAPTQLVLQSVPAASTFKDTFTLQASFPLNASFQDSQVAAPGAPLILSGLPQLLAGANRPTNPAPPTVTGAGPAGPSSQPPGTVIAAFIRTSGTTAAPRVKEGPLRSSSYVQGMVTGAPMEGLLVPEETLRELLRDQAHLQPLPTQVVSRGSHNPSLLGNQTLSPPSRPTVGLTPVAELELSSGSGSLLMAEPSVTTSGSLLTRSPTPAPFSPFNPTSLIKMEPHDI
Sequence of ETV1 (P50549 whole entry): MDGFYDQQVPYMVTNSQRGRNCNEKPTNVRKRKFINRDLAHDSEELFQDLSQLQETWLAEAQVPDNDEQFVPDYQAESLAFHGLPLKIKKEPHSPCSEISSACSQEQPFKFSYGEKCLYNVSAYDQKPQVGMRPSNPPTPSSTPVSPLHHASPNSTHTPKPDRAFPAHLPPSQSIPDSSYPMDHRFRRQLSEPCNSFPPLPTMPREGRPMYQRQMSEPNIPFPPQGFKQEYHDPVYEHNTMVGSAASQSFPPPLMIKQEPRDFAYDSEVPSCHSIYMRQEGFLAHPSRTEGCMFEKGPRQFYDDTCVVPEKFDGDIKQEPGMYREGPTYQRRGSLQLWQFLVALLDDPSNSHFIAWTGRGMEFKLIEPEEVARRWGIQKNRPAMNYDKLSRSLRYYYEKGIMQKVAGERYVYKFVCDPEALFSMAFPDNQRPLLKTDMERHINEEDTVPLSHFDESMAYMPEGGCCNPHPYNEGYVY
Sequence of ETV5 (P41161 whole entry): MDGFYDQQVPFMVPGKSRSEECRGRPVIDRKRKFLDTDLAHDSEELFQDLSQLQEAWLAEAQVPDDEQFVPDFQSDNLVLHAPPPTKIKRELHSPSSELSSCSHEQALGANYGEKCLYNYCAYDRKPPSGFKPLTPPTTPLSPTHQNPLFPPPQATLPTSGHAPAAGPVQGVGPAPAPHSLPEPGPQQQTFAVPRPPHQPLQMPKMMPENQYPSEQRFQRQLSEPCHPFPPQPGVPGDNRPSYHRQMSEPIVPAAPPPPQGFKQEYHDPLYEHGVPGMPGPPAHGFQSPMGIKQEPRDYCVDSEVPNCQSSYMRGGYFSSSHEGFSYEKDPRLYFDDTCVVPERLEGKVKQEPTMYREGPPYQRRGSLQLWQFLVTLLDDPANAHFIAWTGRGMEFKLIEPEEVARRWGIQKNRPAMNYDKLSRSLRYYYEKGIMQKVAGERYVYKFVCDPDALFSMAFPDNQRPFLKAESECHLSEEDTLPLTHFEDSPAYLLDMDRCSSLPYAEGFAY

As to TTTTGT, the binding signal is 1.33 fold enrichment (6-mer frequency, TF over GST control) in [1]; 1.31 fold enrichment (6-mer frequency, TF over GST control) in [2]; 1.27 fold enrichment (6-mer frequency, TF over GST control) in experiment [3]; 1.2 fold enrichment (6-mer frequency, TF over GST control) in experiment [4]; 1.41 fold enrichment (6-mer frequency, TF over GST control) in [5]; 1.36 fold enrichment (6-mer frequency, TF over GST control) in experiment [6]. For the same sequence, the binding signal in experiment [7] is 1.28 fold enrichment (6-mer frequency, TF over GST control); in [8], 1.43 fold enrichment (6-mer frequency, TF over GST control); in experiment [9] it was 1.42 fold enrichment (6-mer frequency, TF over GST control); in experiment [10], 1.32 fold enrichment (6-mer frequency, TF over GST control); in [11], 1.33 fold enrichment (6-mer frequency, TF over GST control); in [12], 1.34 fold enrichment (6-mer frequency, TF over GST control). Further, the binding signal is 1.29 fold enrichment (6-mer frequency, TF over GST control) in [13]; 1.35 fold enrichment (6-mer frequency, TF over GST control) in [14]; 1.22 fold enrichment (6-mer frequency, TF over GST control) in experiment [15]; 1.33 fold enrichment (6-mer frequency, TF over GST control) in [16]; 1.34 fold enrichment (6-mer frequency, TF over GST control) in experiment [17]; 1.24 fold enrichment (6-mer frequency, TF over GST control) in [18].
